The target of assay [1] is Nuclear receptor coactivator 3 (Homo sapiens) (UniProt Q9Y6Q9). Briefly: NCOA3 GAL4-fusion reporter inhibition – cell-based, luminescence, quadruplicate, confirmation (AID 588792).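 Also: 0% = DMSO treated cells and 100% = gossypol at 36 µM.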 The following applies: HEK293 GAL4-SRC3 luciferase reporter, at 3.6 µM, active compounds read high. On the technique in general: A reporter such as luciferase makes a cellular process visible.
The subject of assay [2] is transactivating tegument protein VP16 (Human herpesvirus 1), Gal4-VP16 luciferase reporter. Briefly: repression of VP16-driven luciferase reporter – cell-based, luminescence, high throughput, counter-screen for SRC3 inhibitor project (AID 588794; in the data active = inhibition above about 30%). Conditions: mammalian cells, at 3.6 µM, active compounds read high.
Assay [3] has as its target Nuclear receptor coactivator 1 (Homo sapiens) (UniProt Q15788). Kind of assay: NCOA1 GAL4-fusion reporter inhibition – cell-based, luminescence, quadruplicate, confirmation (AID 588820;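 active = mean inhibition above 46.68%, the untreated control wells mean plus 3 SD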;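 also: 0% = DMSO wells and 100% = gossypol 36 µM treated wells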). Conditions: HEK293 GAL4-SRC1 luciferase reporter, at 3.6 µM, active compounds read high.
Assay [4] can be described thus: repression of VP16-driven luciferase reporter – cell-based, luminescence, high throughput, counter-screen for SRC1 inhibitor project (AID 588824; in the data active = inhibition above about 25%). The following applies: cell-based VP16 transactivation luciferase luminescence; at 3.6 µM; active compounds read high.
Assay [5] concerns transactivating tegument protein VP16 (Human herpesvirus 1). Kind of assay: compounds suppressing VP16-driven luciferase signal – cell-based, luminescence, single concentration, counter-screen for SRC2 inhibitor project (AID 652007; in the data active = inhibition above about 36%). Conditions: cell-based VP16 transactivation luciferase reporter, at 8.9 µM, active compounds read high. In general terms: The purpose of a counterscreen is to sort out artefacts and off-target activity.

The target of assay [6] is Nuclear receptor coactivator 2 (Homo sapiens) (UniProt Q15596). Kind of assay: inhibition of GAL4-SRC2 driven luciferase expression – cell-based, luminescence, HEK293, triplicate, confirmation (AID 652008;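 active = mean inhibition above 46.5%, the solvent-only control mean plus 3 SD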;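 also: 0% = DMSO-treated cells and 100% = Gossypol at 36 µM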). The following applies: HEK293 GAL4-SRC2 luciferase reporter, at 8.9 µM, active compounds read high.

Values without a mark were called inactive. Activity calls are given as the source filed them.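 The calls were made as follows, unless noted: active = mean inhibition over 43.08%, the solvent-only control mean plus 3 SD; inactive = the rest.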

This note sets out measurements from PubChem BioAssay.

Nuclear receptor coactivator 3 (Homo sapiens), sequence (Q9Y6Q9 whole entry, looked up, the tested form may be a part): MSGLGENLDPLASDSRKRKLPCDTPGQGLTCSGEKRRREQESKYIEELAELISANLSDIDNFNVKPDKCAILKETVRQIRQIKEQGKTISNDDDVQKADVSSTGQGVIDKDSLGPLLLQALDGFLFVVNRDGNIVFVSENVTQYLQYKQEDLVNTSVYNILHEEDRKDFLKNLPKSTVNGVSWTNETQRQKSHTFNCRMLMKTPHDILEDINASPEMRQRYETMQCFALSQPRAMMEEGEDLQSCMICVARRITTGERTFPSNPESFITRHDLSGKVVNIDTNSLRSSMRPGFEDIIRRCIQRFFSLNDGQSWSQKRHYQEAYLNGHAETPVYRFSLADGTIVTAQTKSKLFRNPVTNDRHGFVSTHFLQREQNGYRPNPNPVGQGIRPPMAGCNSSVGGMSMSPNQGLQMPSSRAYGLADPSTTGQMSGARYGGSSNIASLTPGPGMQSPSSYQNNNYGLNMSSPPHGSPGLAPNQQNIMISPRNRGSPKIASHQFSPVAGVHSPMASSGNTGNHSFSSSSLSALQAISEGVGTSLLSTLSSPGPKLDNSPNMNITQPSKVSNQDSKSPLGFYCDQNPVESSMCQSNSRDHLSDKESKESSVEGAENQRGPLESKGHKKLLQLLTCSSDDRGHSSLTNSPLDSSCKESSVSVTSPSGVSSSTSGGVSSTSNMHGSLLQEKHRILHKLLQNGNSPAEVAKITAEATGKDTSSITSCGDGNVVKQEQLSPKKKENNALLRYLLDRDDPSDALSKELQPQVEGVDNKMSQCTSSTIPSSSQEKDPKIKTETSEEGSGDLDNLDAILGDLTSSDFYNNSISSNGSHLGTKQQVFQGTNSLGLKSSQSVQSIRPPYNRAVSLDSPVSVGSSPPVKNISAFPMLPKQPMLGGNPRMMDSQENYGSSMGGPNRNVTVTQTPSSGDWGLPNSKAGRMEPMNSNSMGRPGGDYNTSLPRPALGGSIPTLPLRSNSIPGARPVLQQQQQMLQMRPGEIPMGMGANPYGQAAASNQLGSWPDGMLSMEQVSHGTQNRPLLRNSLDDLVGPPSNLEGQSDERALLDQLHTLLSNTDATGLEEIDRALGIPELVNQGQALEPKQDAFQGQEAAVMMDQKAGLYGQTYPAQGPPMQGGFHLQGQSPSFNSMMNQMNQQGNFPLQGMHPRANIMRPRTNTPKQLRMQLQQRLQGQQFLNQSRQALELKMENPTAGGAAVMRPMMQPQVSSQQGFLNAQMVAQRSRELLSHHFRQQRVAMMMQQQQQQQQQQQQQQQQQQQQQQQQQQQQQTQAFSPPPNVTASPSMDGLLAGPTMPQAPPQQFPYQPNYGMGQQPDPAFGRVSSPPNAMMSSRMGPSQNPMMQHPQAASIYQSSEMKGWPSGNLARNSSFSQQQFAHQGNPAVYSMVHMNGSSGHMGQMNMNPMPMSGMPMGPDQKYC
Nuclear receptor coactivator 1 (Homo sapiens), sequence (Q15788 whole entry, looked up, the tested form may be a part): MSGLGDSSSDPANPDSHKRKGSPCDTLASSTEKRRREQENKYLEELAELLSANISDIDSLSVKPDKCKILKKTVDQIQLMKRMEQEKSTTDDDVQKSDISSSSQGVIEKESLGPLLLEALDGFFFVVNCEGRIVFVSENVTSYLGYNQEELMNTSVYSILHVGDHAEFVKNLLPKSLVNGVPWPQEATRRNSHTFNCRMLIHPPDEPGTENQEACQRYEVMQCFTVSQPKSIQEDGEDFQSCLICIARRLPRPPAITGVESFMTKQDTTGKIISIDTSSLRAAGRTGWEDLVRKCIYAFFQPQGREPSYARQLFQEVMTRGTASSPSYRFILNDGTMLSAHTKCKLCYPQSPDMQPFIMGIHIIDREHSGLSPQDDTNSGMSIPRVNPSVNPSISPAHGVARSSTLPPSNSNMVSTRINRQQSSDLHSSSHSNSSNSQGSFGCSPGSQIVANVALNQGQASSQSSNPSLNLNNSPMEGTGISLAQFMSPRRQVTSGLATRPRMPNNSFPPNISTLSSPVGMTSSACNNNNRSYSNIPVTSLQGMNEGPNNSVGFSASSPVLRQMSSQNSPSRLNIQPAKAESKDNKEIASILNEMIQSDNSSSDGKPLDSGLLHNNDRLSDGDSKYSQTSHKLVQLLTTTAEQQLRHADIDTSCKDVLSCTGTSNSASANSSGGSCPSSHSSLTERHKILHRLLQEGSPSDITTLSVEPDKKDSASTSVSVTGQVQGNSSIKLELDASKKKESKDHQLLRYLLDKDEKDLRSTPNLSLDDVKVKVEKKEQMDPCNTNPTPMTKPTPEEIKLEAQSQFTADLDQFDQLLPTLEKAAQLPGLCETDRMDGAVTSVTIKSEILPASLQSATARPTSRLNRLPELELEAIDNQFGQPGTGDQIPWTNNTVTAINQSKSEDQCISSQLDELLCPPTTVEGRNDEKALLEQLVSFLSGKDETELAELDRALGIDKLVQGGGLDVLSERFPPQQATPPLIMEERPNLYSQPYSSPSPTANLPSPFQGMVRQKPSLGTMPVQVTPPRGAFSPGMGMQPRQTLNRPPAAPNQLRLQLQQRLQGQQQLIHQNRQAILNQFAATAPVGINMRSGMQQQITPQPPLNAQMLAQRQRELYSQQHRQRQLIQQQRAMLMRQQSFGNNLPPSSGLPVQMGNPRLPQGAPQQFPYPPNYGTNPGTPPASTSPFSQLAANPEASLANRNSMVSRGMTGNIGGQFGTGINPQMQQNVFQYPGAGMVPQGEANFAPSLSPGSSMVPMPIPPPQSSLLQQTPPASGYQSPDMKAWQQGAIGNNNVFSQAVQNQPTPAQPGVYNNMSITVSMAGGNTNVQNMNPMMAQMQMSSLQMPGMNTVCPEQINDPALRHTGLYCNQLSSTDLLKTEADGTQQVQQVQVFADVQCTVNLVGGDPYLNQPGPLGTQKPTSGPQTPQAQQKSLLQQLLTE
Nuclear receptor coactivator 2 (Homo sapiens), sequence (Q15596 whole entry, looked up, the tested form may be a part): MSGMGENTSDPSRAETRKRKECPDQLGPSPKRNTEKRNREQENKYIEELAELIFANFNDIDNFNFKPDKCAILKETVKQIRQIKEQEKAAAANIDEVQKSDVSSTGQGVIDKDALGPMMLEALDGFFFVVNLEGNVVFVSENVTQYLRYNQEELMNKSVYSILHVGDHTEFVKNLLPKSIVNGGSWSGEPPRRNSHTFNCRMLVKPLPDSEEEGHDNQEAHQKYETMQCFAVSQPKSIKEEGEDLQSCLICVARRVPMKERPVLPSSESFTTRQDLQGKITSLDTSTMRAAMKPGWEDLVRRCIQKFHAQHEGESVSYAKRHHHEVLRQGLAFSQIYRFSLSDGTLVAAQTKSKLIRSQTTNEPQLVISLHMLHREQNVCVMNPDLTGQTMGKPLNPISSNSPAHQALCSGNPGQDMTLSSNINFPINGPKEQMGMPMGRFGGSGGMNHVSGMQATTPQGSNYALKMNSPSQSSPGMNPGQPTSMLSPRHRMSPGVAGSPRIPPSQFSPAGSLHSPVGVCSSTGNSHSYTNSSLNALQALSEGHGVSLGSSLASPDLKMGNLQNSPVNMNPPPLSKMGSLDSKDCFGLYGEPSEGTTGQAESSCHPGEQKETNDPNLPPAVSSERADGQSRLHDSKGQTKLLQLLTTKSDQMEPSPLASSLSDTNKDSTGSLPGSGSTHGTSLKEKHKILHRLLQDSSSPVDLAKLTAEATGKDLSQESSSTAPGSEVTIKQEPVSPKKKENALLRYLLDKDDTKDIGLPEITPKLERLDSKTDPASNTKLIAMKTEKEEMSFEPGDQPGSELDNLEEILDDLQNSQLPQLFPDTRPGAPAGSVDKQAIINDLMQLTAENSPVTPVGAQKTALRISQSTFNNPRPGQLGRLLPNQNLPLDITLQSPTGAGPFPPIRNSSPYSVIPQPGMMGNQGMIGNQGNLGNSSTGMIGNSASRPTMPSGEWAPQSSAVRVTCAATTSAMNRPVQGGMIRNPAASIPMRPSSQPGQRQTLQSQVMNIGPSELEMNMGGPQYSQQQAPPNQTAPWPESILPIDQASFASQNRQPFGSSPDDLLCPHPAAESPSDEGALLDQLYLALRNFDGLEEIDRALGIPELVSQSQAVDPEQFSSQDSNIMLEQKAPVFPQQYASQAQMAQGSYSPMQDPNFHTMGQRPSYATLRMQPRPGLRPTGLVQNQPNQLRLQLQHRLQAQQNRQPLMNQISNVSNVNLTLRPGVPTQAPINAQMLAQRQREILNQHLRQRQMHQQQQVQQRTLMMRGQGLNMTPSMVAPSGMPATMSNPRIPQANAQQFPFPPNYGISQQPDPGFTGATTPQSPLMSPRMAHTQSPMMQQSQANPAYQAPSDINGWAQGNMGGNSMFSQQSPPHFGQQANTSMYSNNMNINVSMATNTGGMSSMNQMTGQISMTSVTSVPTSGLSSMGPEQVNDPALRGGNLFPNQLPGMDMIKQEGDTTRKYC

Take `O=C(/C=C/c1ccccc1)CC(O)(c1ccccc1)C(F)(F)F` (stereo unspecified): the inhibition in assay [1] was 38.5%; in assay [2] it was 31% (active); in assay [3], 12.9%; in assay [4], 45.9% (active); in assay [5] it was 21.8%; in assay [6], 32.7%.

As for `COc1ccc(-n2c(C)c([N+](=O)[O-])c3ccc(O)c(CN4CCCCC4)c32)cc1`, the inhibition is 47.4% (active) in assay [1]; 30.5% (active) in assay [2]; 54.9% (active) in assay [3]; 39.5% (active) in assay [4]; 4.57% in assay [5]; 48.4% (active) in assay [6].

Consider `Oc1ccc(Nc2ncnc3scc(-c4ccccc4)c23)cc1`, for which the inhibition in assay [1] is 38.6%; in assay [2] it was 35.8% (active); in assay [3], 41%; in assay [4], 31.3% (active); in assay [5] it was -10.2%; in assay [6], 57.6% (active).

As to `c1cc(-c2cnc3cccnn23)c2cccnc2c1`, the inhibition in assay [1] is 65.8% (active); in assay [2], 42.7% (active); in assay [3], 57.9% (active); in assay [4], 40.2% (active); in assay [5], -9.33%; in assay [6] it was 26.5%.

Take `Cc1csc(SCC(=O)c2cc(C)n(Cc3cccs3)c2C)n1`: the inhibition in assay [1] was 9.06%; in assay [2] it was -12.3%; in assay [3] it was -81.8%; in assay [4] it was -42.6%; in assay [5] it was -28.2%; in assay [6] it was 31.4%.

Take `Cc1nn(C(C)(C)C)c(C)c1/C=N/OC(=O)Nc1ccc(Cl)c(Cl)c1`: the inhibition in assay [1] is 20.2%; in assay [2], 16.6%; in assay [3], 25.3%; in assay [4] it was 12%; in assay [5] it was 63% (active); in assay [6] it was 82% (active).

With `O=C(Nc1cccc(C(F)(F)F)c1)Nc1nnc([C@@H]2C[C@H](O)[C@@H](CO)O2)s1`, the inhibition in assay [1] is 49% (active); in assay [2], 21.6%; in assay [3] it was 29.3%; in assay [4], 20.7%; in assay [5], 1.58%; in assay [6], 29.1%.

On to `CC1(Cc2ccc(Cl)cc2)C(=O)Nc2ccc(-c3cccnc3)cc21` (stereo unspecified), for which the inhibition in assay [1] is 73.7% (active); in assay [2] it was 49.3% (active); in assay [3], 59.2% (active); in assay [4] it was 52.8% (active); in assay [5], 6.39%; in assay [6], 53.2% (active).

Turning to `COc1ccc(-c2nc(-c3ccccn3)no2)cc1`, the inhibition in assay [1] is 63.4% (active); in assay [2] it was 48.2% (active); in assay [3], 16.6%; in assay [4], 44.4% (active); in assay [5], 62.5% (active); in assay [6] it was 80.7% (active).

For the compound `c1cc2[nH]snc2c2nc(C3CC3)nc12`, the inhibition in assay [1] is 63.9% (active); in assay [2] it was 18.3%; in assay [3] it was 53.3% (active); in assay [4], 23.3%; in assay [5], -12.6%; in assay [6], 19%.

Take `S=c1[nH]nc(C2CCCCC2)n1/N=C/c1ccncc1`: the inhibition in assay [1] is 75.2% (active); in assay [2], 60.4% (active); in assay [3], 64.6% (active); in assay [4] it was 60.1% (active); in assay [5] it was 10.3%; in assay [6], 51.4% (active).

Take `COc1ccc(N(C(=O)CCl)C(C(=O)NC2CCCCC2)c2cccnc2)cc1` (stereo unspecified): the inhibition in assay [1] is 75.7% (active); in assay [2], 56.5% (active); in assay [3], 38.8%; in assay [4], 51.5% (active); in assay [5] it was 68.8% (active); in assay [6], 69% (active).

`CN(Cc1nccs1)C(=O)c1cc(COc2cccc3cnccc23)on1`: the inhibition in assay [1] was 27.5%; in assay [2], 36.1% (active); in assay [3], 19.8%; in assay [4] it was 34.7% (active); in assay [5], 16.6%; in assay [6], 51.8% (active).

Consider `Cc1nnc(SCC(=O)N2CCC(c3noc4ccc(F)cc34)CC2)s1`, for which the inhibition in assay [1] is 85.1% (active); in assay [2], 48.4% (active); in assay [3], 69.4% (active); in assay [4] it was 45.1% (active); in assay [5], 6.59%; in assay [6], 44.8%.

As for `O=C1NC(=S)N/C1=C\c1cccnc1`, the inhibition in assay [1] is 49.2% (active); in assay [2], 36.6% (active); in assay [3], 52.9% (active); in assay [4], 33.3% (active); in assay [5], 0.14%; in assay [6], 44%.

Turning to `COc1ccc(-c2cncnc2-c2ccc(OC)cc2O)cc1`, the inhibition in assay [1] was 58.9% (active); in assay [2] it was 36.3% (active); in assay [3], 57.1% (active); in assay [4], 35% (active); in assay [5] it was 14.3%; in assay [6] it was 42.5%.

With `COc1ccc(-c2cc(=O)oc3cc(OC(=O)C4CCCCC4)c(Cl)cc23)cc1`, the inhibition in assay [1] was 59.4% (active); in assay [2], 38.7% (active); in assay [3] it was 56% (active); in assay [4], 41.2% (active); in assay [5], -4.78%; in assay [6], 37.4%.

Turning to `O=C(NC1CCCCC1)C(c1cccnc1)N(C(=O)CCl)c1ccc(F)cc1` (stereo unspecified), the inhibition in assay [1] is 78.3% (active); in assay [2], 65.9% (active); in assay [3], 20.8%; in assay [4], 65.1% (active); in assay [5], 64.5% (active); in assay [6] it was 64.8% (active).

Consider `CCc1ccn2cc(-c3cc(-c4ccccc4)no3)nc2c1`, for which the inhibition in assay [1] was 2.16%; in assay [2], 7.18%; in assay [3] it was -92.4%; in assay [4], -4.46%; in assay [5], 36.5% (active); in assay [6], 61.6% (active).

In the case of `Cc1ccc(-c2csc(=Nc3cccnc3)n2CCCn2ccnc2)cc1C`, the inhibition in assay [1] was 71% (active); in assay [2], 51.5% (active); in assay [3] it was 66.7% (active); in assay [4] it was 45.6% (active); in assay [5] it was -0.44%; in assay [6], 56.8% (active).

For `CC1CCN(C2=NC(=O)/C(=C/c3ccccc3F)S2)CC1`, the inhibition was 38.5% in assay [1]; -5.24% in assay [2]; -2.11% in assay [3]; -40.4% in assay [4]; -74.3% in assay [5]; 15.4% in assay [6].

A word on the inhibition: it is the drop in the measured response relative to a control, in per cent.
